The source of these data is PubChem BioAssay.

The structures appear in SMILES notation. Values without a mark were called inactive.
Further: test concentration not given here.

System in the first experiment: not listed separately
Description: MM1S myeloma cell viability, profiling panel, resazurin fluorescence, basal, 24 h, PK04 Diversity Set (AID 1174).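 Further: MM1S multiple myeloma cell line.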 The settings on record: higher = more signal, called active from +8 up or from −8 down. For orientation: Alamar Blue is a resazurin reagent that responds to reducing activity.
Take `COC(=O)C[C@H]1O[C@@H](CCc2ccccc2)[C@@H](C)[C@@H]1[Si](C)(C)c1ccc(OC)cc1`: the z-score is -0.229.

For the compound `CN1C(=O)C2C=CC(C(O)c3ccccc3)N(N3CCCCC3)C2C1=O` (stereo not drawn), the z-score was -0.983.

Consider `COC(=O)[C@@]1(Cc2ccc(OC)cc2)[C@H]2c3cc(C(=O)N4CCCC4)n(CCSCCO)c3C[C@H]2CN1C(=O)c1ccccc1`, for which the z-score is 0.129.

Consider `COC(=O)c1c(CC[C@@H](CO)NC(=O)NCCc2c[nH]c3ccccc23)oc(C(=O)Cc2ccccc2)c1C(=O)OC`, for which the z-score was 1.31.

With `O[C@@H](Cc1ccccc1)[C@@H](/C=C/C1CC1)NCc1cccc(Cl)c1`, the z-score is -1.22.

With `CN1CCC(CCCO)=CC1c1cccs1` (stereo not drawn), the z-score is -0.838.

For the compound `CO[C@H]1O[C@H](CO)[C@@H](OC(=O)Nc2ccc(Br)cc2)[C@@H]2OC(=O)[C@H](Cc3cccc(Br)c3)C/C=C/C[C@@H](Cc3cccc(Br)c3)C(=O)O[C@@H]12`, the z-score was -1.79.

On to `COCC(=C=CC[C@@H](O)c1ccc(OCCO)cc1)C[C@@H](O)c1ccccn1`, for which the z-score is -0.46.

In the case of `COC(=O)[C@@]1(Cc2ccc(OC)cc2)[C@H]2c3cc(C(=O)N(C)C)n(Cc4ccc(C(F)(F)F)nc4)c3C[C@H]2CN1C(=O)c1ccccc1`, the z-score is -0.312.

Turning to `COCCCNC(=O)[C@@H]1c2ccccc2C(=O)N(Cc2ccccc2OC)[C@H]1c1ccc(CO)cc1`, the z-score was 1.71.

On to `O=C1O[C@@H](c2ccccc2)[C@@H](c2ccccc2)N2[C@@H](c3ccc(OCCO)cc3)[C@]3(C(=O)Nc4ccc(C#CCCO)cc43)[C@@H](C(=O)NC[C@H](O)c3ccccc3)[C@H]12`, for which the z-score is 0.428.

`O=C(O)[C@H]1C[C@H]2C(=O)N3CCC[C@H]3C(=O)N2[C@H]1c1ccc(O)cc1`: the z-score is 1.1.

For `[N-]=[N+]=NCc1ccccc1C[C@@]1(C(=O)NCC(O)CO)N=C(c2ccc(OCCCO)cc2)O[C@@H]1c1ccccc1` (stereo partly drawn), the z-score was -0.243.

For another experiment, the target named is Dihydroorotate dehydrogenase (quinone), mitochondrial (Plasmodium falciparum (isolate 3D7)) (UniProt Q08210). The experiment is described as follows: PfDHODH enzyme inhibitors, primary screen, biochemical, C-terminal His tag, absorbance 600 nm (AID 1175).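 Further: recombinant parasite enzyme with a five histidine tag at its C terminus.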 The conditions noted are these: DCIP absorbance 600 nm, higher = more signal, called active from +8 up or from −8 down.
Chain of Dihydroorotate dehydrogenase (quinone), mitochondrial (Plasmodium falciparum (isolate 3D7)) (Q08210 whole entry, looked up): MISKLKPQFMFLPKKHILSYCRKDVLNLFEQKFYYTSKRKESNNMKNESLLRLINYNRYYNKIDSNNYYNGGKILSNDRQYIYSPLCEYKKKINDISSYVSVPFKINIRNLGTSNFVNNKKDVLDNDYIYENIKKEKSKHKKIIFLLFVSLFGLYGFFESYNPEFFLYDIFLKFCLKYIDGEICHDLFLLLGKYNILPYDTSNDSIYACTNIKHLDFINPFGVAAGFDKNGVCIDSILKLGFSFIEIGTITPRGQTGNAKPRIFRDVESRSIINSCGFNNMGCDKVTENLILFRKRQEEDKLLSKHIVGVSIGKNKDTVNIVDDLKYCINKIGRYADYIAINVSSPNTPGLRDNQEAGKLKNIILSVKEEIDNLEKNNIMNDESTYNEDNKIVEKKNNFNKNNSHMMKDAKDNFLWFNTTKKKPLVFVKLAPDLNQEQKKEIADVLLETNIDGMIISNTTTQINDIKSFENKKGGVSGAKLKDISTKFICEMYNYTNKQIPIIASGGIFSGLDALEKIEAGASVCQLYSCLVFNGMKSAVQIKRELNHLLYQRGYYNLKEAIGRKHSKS
For `C#CCN1[C@@H](Cc2ccc(O)cc2)C(=O)O[C@H](Cc2ccccc2)[C@@H]1/C=C/C1CC1`, the composite z-score was -0.652.

Turning to `CCCCCCCCCCC(O)C1C=CC2C(=O)NC(=O)C2N1Nc1ccc(Cl)cc1Cl` (stereo not drawn), the composite z-score was 0.762.

Turning to `O=C(NCc1ccccc1)[C@@H]1c2ccccc2C(=O)N(C2Cc3ccccc3C2)[C@H]1c1ccc(CO)cc1`, the composite z-score was 0.211.

On to `CN(C)CCCCCCNC(=O)[C@@H]1C[C@@H]2C(=O)N3CCC[C@H]3C(=O)N2[C@@H]1c1ccc(O)cc1`, for which the composite z-score was -1.7.

For the compound `N#Cc1ccc(C(O)C2C=CC3C(=O)N(c4ccccc4)C(=O)C3N2Nc2ccccc2F)cc1` (stereo not drawn), the composite z-score is 0.775.

As to `COc1ccc([Si](C)(C)[C@@H]2[C@@H](CC(=O)N3Cc4ccccc4C[C@H]3CO)O[C@]3(C(=O)N(Cc4cccc(N5CCC5=O)c4)c4ccccc43)[C@H]2C)cc1`, the composite z-score was -3.46.

In the case of `CS(=O)(=O)CCOC(=O)C1=CC(CCCO)=CC(C2CC2)N(Cc2cc3c(cc2Br)OCO3)C=C1C(=O)OCCS(C)(=O)=O` (stereo not drawn), the composite z-score was -1.5.

On to `NC(=O)N1C(=O)C2C(C1=O)C1C=C(CCCO)C2C(C2CC2)N1Cc1cc2c(cc1Br)OCO2` (stereo not drawn), for which the composite z-score is -0.659.

Regarding `O=C1OCCC=C[C@H]2OC34C=CCN(CCN5CCOCC5)C(=O)[C@H]3N(CCCCCO)C(=O)[C@@H]4C12` (stereo partly drawn), the composite z-score was 0.233.

Regarding `CC(CO)N1C(=O)[C@@H]2C3C(=O)OCCC/C=C\[C@H]3OC23C=CCN(CCN2CCOCC2)C(=O)[C@@H]13` (stereo partly drawn), the composite z-score is -0.387.

`CCCCCCc1nc(-c2ccc(-c3ccc(Cl)c(Cl)c3)o2)c(C)c2c1[Si](C(C)C)(C(C)C)OC2`: the composite z-score is -2.2.

Consider `CCOc1cc(C(O)C2C=CC3C(=O)N(c4ccccc4)C(=O)C3N2Nc2ccc(C(C)C)cc2)ccc1O` (stereo not drawn), for which the composite z-score was 1.15.

Turning to `CCOC(=O)C1=C[C@@H](C(C)C)N(S(=O)(=O)c2ccc(C)cc2)[C@H]1c1ccccc1F`, the composite z-score is -0.471.

As to `COc1cc2c(cc1O)C(c1cccs1)N(Cc1cccc(OC(F)(F)F)c1)CC2` (stereo not drawn), the composite z-score is -4.69.

For the compound `C=CCN1C(=O)[C@]2(Cc3ccccc3)N=C(c3ccc(OCCCO)cc3)O[C@@H]2c2ccccc21`, the composite z-score is -0.963.

Turning to `COc1ccc([Si](C)(C)[C@@H]2[C@@H](CCn3cc(CCO)nn3)O[C@]3(C(=O)N(Cc4cccc(N5C(=O)c6cccc7cccc5c67)c4)c4ccccc43)[C@H]2C)cc1`, the composite z-score was 0.0598.

`C=CCN(Cc1ccccc1)C(=O)C(c1cccs1)N(C(=O)/C=C\C(=O)O)c1ccc(CCOCCO)cc1` (stereo not drawn): the composite z-score was -1.54.

Take `COC(=O)c1c2oc(c1C(=O)OC)C(=O)NC1(CCCCC1)c1cn(nn1)C[C@H](Cc1ccccc1)NC(=O)N[C@H](CO)CC2`: the composite z-score was -0.805.

`CC(=O)NCCCC[C@@H]1NC(=O)[C@H]2C[C@@H](C(=O)NCCCCCNC(=O)CS)[C@@H](c3ccc(O)cc3)N2C1=O`: the composite z-score was 0.452.

With `COCCCNC(=O)[C@@]1(CCS(=O)(=O)c2ccccc2)N=C(c2ccc(OCCCO)cc2)O[C@H]1c1ccccc1N=[N+]=[N-]`, the composite z-score is -0.396.

In the case of `COc1ccc(NN2C(C(O)c3ccc(N(C)C)cc3)C=CC3C(=O)N(C4CCCCC4)C(=O)C32)cc1` (stereo not drawn), the composite z-score is 0.128.

In the case of `[N-]=[N+]=NCc1ccccc1[C@@H]1OC(c2ccc(OCCCO)cc2)=N[C@]1(CCS(=O)(=O)c1ccccc1)C(=O)N1CCCCC1`, the composite z-score was 0.667.

For `COC(=O)C[C@H]1O[C@@H](CCc2ccccc2)[C@@H](C)[C@@H]1[Si](C)(C)c1ccc(OC)cc1`, the composite z-score was 0.656.

Turning to `CN1C(=O)C2C=CC(C(O)c3ccccc3)N(N3CCCCC3)C2C1=O` (stereo not drawn), the composite z-score was 0.0669.

As to `COC(=O)[C@@]1(Cc2ccc(OC)cc2)[C@H]2c3cc(C(=O)N4CCCC4)n(CCSCCO)c3C[C@H]2CN1C(=O)c1ccccc1`, the composite z-score is -0.0408.

For the compound `COC(=O)c1c(CC[C@@H](CO)NC(=O)NCCc2c[nH]c3ccccc23)oc(C(=O)Cc2ccccc2)c1C(=O)OC`, the composite z-score was -2.63.

Consider `O[C@@H](Cc1ccccc1)[C@@H](/C=C/C1CC1)NCc1cccc(Cl)c1`, for which the composite z-score was -0.316.

For `CN1CCC(CCCO)=CC1c1cccs1` (stereo not drawn), the composite z-score is -0.404.

For the compound `CO[C@H]1O[C@H](CO)[C@@H](OC(=O)Nc2ccc(Br)cc2)[C@@H]2OC(=O)[C@H](Cc3cccc(Br)c3)C/C=C/C[C@@H](Cc3cccc(Br)c3)C(=O)O[C@@H]12`, the composite z-score was -2.81.

Consider `COCC(=C=CC[C@@H](O)c1ccc(OCCO)cc1)C[C@@H](O)c1ccccn1`, for which the composite z-score was -2.5.

In the case of `COC(=O)[C@@]1(Cc2ccc(OC)cc2)[C@H]2c3cc(C(=O)N(C)C)n(Cc4ccc(C(F)(F)F)nc4)c3C[C@H]2CN1C(=O)c1ccccc1`, the composite z-score was -0.224.

`COCCCNC(=O)[C@@H]1c2ccccc2C(=O)N(Cc2ccccc2OC)[C@H]1c1ccc(CO)cc1`: the composite z-score was 0.253.

With `O=C1O[C@@H](c2ccccc2)[C@@H](c2ccccc2)N2[C@@H](c3ccc(OCCO)cc3)[C@]3(C(=O)Nc4ccc(C#CCCO)cc43)[C@@H](C(=O)NC[C@H](O)c3ccccc3)[C@H]12`, the composite z-score was 1.47.

`O=C(O)[C@H]1C[C@H]2C(=O)N3CCC[C@H]3C(=O)N2[C@H]1c1ccc(O)cc1`: the composite z-score is -0.453.

`[N-]=[N+]=NCc1ccccc1C[C@@]1(C(=O)NCC(O)CO)N=C(c2ccc(OCCCO)cc2)O[C@@H]1c1ccccc1` (stereo partly drawn): the composite z-score was -0.0675.
